Data from PubChem BioAssay (Tox21).
The source made the active and inactive calls. Calls follow the shape of the dose curve; as a rule, active = well fitted curve in the direction sought with a large enough effect in the repeat runs; inconclusive = weak or mixed curves; inactive = flat fitted curve, though single readings scatter.

Experiment: qHTS assay to test for compound auto fluorescence at 590 nm (red) in HEK293 cell free culture (AID 720683)
Settings: cell-free medium autofluorescence, Ex540/Em590 red; series mostly up to 91.3 µM
Source text: U.S. Tox21 Program National Center for Advancing Translational Sciences [NCATS] NIH Chemical Genomics Center [NCGC] U.S. Environmental Protection Agency [EPA] National Institutes of Environmental Health Sciences [NIEHS] National Toxicology Program [NTP] U.S. Food and Drug Administration [FDA] Tox21 Assay Overview: Compound auto fluorescence often interferes with screening of the compound library against various biological targets and signaling pathways. Some of these compounds may have fluorophoric properties. Such properties may interfere with the assay outputs resulting in false positives and/or negatives. To decrease such complications and ensure the compound activities are relevant in terms of biological response, the Tox21 10K compound library was screened for auto fluorescence. From the fluorophores used as reporter signals in our screening assays, the auto fluorescence equivalencies of compounds against three fluorophores have been evaluated: Triamterene, Fluorescein and Rose Bengal sodium for blue, green and red fluorescence, respectively. The fluorescence intensities were measured using Excitation/Emission wavelengths at 405/460nm, 485/535nm and 540/590nm for blue, green and red labels, respectively. This assay includes the red fluorescence data.
Tox21 Assay Protocol Summary: 5 uL of culture medium (DMEM containing 10% FBS) per well was dispensed into black wall/clear bottom 1536-well plates using a Multidrop Combi Dispenser (ThermoFisher Scientific, Waltham, MA). After 23 nL compound or DMSO vehicle was transferred into assay plate by a pintool work station (Kalypsys, San Diego, CA), fluorescence intensities in the assay plates were measured by an Envision (PerkinElmer, Shelton, CT) plate reader using three labels for measuring blue, green and red fluorescence at […] 460, 535 and 590nm respectively.

With `C[C@H]1CC[C@@H]2[C@@H](C)[C@H]3[C@H](C[C@H]4[C@@H]5CC=C6CC(O[C@@H]7O[C@H](CO)[C@H](O)[C@H](O[C@@H]8O[C@H](CO)[C@@H](O)[C@H](O)[C@H]8O)[C@H]7O[C@H]7O[C@@H](C)[C@H](O)[C@@H](O)[C@H]7O)CC[C@]6(C)[C@H]5CC[C@]34C)N2C1` (stereo not given in full) as the compound, how does the outcome read?
The outcome was “inactive”.

Which outcome does the source give for `CC(=O)[O-].[Tl+]` here?
Its outcome is “inactive”.

Which outcome does the source give for `c1ccc2cc3c(cc2c1)-c1cccc2cccc-3c12` here?
Its outcome is “inactive”.

Which outcome does the source give for `N#CNC#N` here?
The outcome was “inactive”.

With `CC(C)C1CCC(Cc2ccc(Cl)cc2)C1(O)Cn1cncn1` (stereo not given) as the compound, how does the outcome read?
Its outcome is “inactive”.

With `CCCCCCCCc1ccc(O)cc1` as the compound, how does the outcome read?
Its outcome is “inactive”.

Which outcome does the source give for `S=C=Nc1cccc2ccccc12` here?
Its outcome is “inactive”.

Which outcome does the source give for `CC(C)OC(=S)S` here?
The outcome was “inactive”.

Which outcome does the source give for `CC1CCC(C(C)C)C(OC(=O)c2ccccc2N)C1` (stereo not given) here?
Its outcome is “inactive”.

Which outcome does the source give for `CN(C)C(=S)S` here?
Its outcome is “inactive”.

With `OC(c1ccc(Cl)cc1)(c1ccc(Cl)cc1)C(Cl)(Cl)Cl` as the compound, how does the outcome read?
Its outcome is “inactive”.

For `CCC[CH2][Sn]([CH2]CCC)([CH2]CCC)[O]C(=O)c1ccccc1`, which outcome is on record?
Its outcome is “inactive”.

Which outcome does the source give for `CCC(C)(C)C(=O)OC1=C(c2ccc(Cl)cc2Cl)C(=O)OC12CCCCC2` here?
The outcome was “inactive”.

For `C[C@]12Cc3nonc3C[C@@H]1CC[C@@H]1[C@@H]2CC[C@@]2(C)[C@H]1CC[C@]2(C)O`, which outcome is on record?
The outcome was “inactive”.

Which outcome does the source give for `C[C@@H]1O[C@@H](O[C@H]2C[C@@H](O)[C@]3(CO)[C@H]4[C@H](O)C[C@]5(C)[C@@H](C6=CC(=O)OC6)CC[C@]5(O)[C@@H]4CC[C@]3(O)C2)[C@H](O)[C@H](O)[C@H]1O` here?
The outcome was “inactive”.

Which outcome does the source give for `Nc1ccccc1C(=O)OC/C=C/c1ccccc1` here?
The outcome was “inactive”.

Which outcome does the source give for `CCCCCCCCCCCCCCCC[n+]1ccccc1` here?
The outcome was “inactive”.

Which outcome does the source give for `CCOCn1c(-c2ccc(Cl)cc2)c(C#N)c(Br)c1C(F)(F)F` here?
The outcome was “inactive”.

With `COC12CC[C@@]3(C[C@@H]1C(C)(O)C(C)(C)C)[C@H]1Cc4ccc(O)c5c4[C@@]3(CCN1CC1CC1)[C@H]2O5` (stereo not given in full) as the compound, how does the outcome read?
The outcome was “inactive”.

For `O=C(Nc1ccc2[nH]ccc2c1)c1cc2cc(F)ccc2n1Cc1cccc(F)c1`, which outcome is on record?
The outcome was “inactive”.

Which outcome does the source give for `N#CSCSC#N` here?
Its outcome is “inactive”.

With `O=c1[nH]c2ccccc2n1CCCN1CCC(n2c(=O)[nH]c3cc(Cl)ccc32)CC1` as the compound, how does the outcome read?
The outcome was “inactive”.

Which outcome does the source give for `O=[N+]([O-])c1c2ccccc2cc2ccccc12` here?
The outcome was “inactive”.

For `CCCN(CC)CC1COC2(CCC(C(C)(C)C)CC2)O1` (stereo not given), which outcome is on record?
The outcome was “inactive”.

For `C[C@]12CC[C@@H]3c4ccc(OC(=O)N(CCCl)CCCl)cc4CC[C@H]3[C@@H]1CC[C@@H]2O`, which outcome is on record?
Its outcome is “inactive”.

For `CC(C)CC(C)(c1ccc(O)cc1)c1ccc(O)cc1`, which outcome is on record?
Its outcome is “inactive”.

With `COc1ccc(N)cc1N` as the compound, how does the outcome read?
Its outcome is “inactive”.

With `CC(C)[C@H](C(=O)O[C@H](C#N)c1cccc(Oc2ccccc2)c1)c1ccc(Cl)cc1` as the compound, how does the outcome read?
Its outcome is “inactive”.

For `CCCSP(=O)(OCC)SCCC`, which outcome is on record?
The outcome was “inactive”.

With `COP(=S)(OC)Oc1cc(Cl)c(Br)cc1Cl` as the compound, how does the outcome read?
The outcome was “inactive”.

For `CC1(C)CC/C(=C/c2ccc(Cl)cc2)C1(O)Cn1cncn1` (stereo not given), which outcome is on record?
The outcome was “inactive”.

Which outcome does the source give for `O=C(CCl)C(Cl)Cl` here?
Its outcome is “inactive”.

With `S=C(SSC(=S)N1CCCCC1)N1CCCCC1` as the compound, how does the outcome read?
The outcome was “inactive”.

Which outcome does the source give for `Cc1cc(C)cc(OP(=O)(Oc2cc(C)cc(C)c2)Oc2cc(C)cc(C)c2)c1` here?
Its outcome is “inactive”.

For `Oc1ccc(C2(c3ccc(O)cc3)c3ccccc3-c3ccccc32)cc1`, which outcome is on record?
The outcome was “inactive”.

With `CCN` as the compound, how does the outcome read?
The outcome was “inactive”.

With `N#CCCSCCC#N` as the compound, how does the outcome read?
Its outcome is “inactive”.

With `Clc1ccc(CO/N=C(\Cn2ccnc2)c2ccc(Cl)cc2Cl)c(Cl)c1` as the compound, how does the outcome read?
Its outcome is “inactive”.

Which outcome does the source give for `COc1cccc(C(=O)CCN[C@@H](C)[C@H](O)c2ccccc2)c1` here?
The outcome was “inactive”.

For `CC(=O)[O-].CC(=O)[O-].O.O.[Cd+2]`, which outcome is on record?
The outcome was “inactive”.
